Shown is part of a subset that was picked to be rich in hits.
HT1080 IDH1KD tx – qHTS for induction of synthetic lethality in tumor cells producing 2HG: qHTS for the HT-1080-IDH1KD cell line | HT-1080 IDH1 knockdown viability, ATP luminescence, 48 h | Potency, µM (top dose mostly 46.1 µM), without a hit: at the top dose activity, negative = toxicity, usual class: cytotoxic | hit rate 2% among 360,000;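 further: potency means the concentration at half of the fitted maximal effect; 0% = DMSO wells and -100% = cell-free medium wells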
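After a 2 h attachment period, IDH1KD HT-1080 cells took pin-transferred compound for 48 h at 37 °C; ATP-based luminescence after 10 min room-temperature reagent incubation reported viability.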
ALOX12 inh – Primary qHTS assay for inhibitors of human arachidonate 12S-lipoxygenase (ALOX12): Round 2 | Polyunsaturated fatty acid lipoxygenase ALOX12 (Homo sapiens), P18054 | purified 12hLO, xylenol orange hydroperoxide absorbance | Potency, µM (highest dose often 108 µM), without a hit: at the highest dose activity change, negative = inhibition, usual class: inhibitors | hit rate 1.1% among 580,000 | AID 1671190, 2021; further: potency means the concentration at half of the fitted maximal effect
Target sequence (P18054 whole entry, looked up): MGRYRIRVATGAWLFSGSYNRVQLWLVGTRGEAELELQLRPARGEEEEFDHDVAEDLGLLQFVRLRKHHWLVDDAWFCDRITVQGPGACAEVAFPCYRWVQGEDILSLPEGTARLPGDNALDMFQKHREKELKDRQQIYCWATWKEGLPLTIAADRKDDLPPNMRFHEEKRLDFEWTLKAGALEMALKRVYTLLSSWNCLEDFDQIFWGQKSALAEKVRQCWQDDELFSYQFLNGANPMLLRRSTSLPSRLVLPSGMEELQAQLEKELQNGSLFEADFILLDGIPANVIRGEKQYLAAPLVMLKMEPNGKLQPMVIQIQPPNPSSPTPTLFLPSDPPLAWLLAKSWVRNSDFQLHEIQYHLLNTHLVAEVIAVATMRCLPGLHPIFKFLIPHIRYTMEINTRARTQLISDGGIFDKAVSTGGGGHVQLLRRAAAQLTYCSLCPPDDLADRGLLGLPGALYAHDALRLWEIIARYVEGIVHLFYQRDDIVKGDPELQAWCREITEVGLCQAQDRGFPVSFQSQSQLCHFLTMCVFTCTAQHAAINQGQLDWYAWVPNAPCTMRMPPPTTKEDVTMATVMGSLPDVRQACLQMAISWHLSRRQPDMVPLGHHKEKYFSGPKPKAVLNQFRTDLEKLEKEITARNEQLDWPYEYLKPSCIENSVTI
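Purified human 12hLO (150 nM final) in 25 mM Hepes, 0.01% Triton X-100, pH 7.0 was preincubated 15 min at room temperature with compound. Then 40 uM arachidonic acid was added, 30 min. Hydroperoxide was read by Fe-XO absorbance ratio 573/405 nm.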
TDP1 cell noCPT – qHTS for Inhibitors of human tyrosyl-DNA phosphodiesterase 1 (TDP1): qHTS in cells in absence of CPT; hit rate 15% among 420,000; Potency, µM (titrated, usually from 46.2 µM), for the others: top-dose activity change, negative = growth inhibition, hits mostly inhibitors; DT40 Tdp1-/- hTDP1 cells, no CPT, ATP luminescence, 48 h; further: potency means the concentration at half of the fitted maximal effect; nearly all actives have a fitted effect of over 55% in size
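Stably hTDP1-transfected Tdp1-null chicken DT40 cells were treated with library compounds minus camptothecin and grown for at least 48 hr at 37 °C, after which cellular ATP was quantified by luminescence.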
IL-1B inflam inh – qHTS for Inhibitors of Inflammasome Signaling: IL-1-beta AlphaLISA Primary Screen; THP-1 LPS/ATP IL-1B secretion, AlphaLISA, 16 h; hits give low values; activity change, % at 57.5 µM; hit rate 4.7% among 360,000; in the data active means activity change below about -50%; inconclusive means mostly about -30% to -49%
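Secreted IL-1B measured by AlphaLISA bead assay after 16 h compound exposure of THP-1 cells; compounds (final up to 57.5 uM) added 1 h before LPS (250 ng/mL) and ATP (1.25 mM) stimulation; lower signal means less secretion.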
HT1080-NT tox – qHTS for induction of synthetic lethality in tumor cells producing 2HG: qHTS for the HT-1080-NT fibrosarcoma cell line; HT-1080-NT fibrosarcoma viability, CellTiter-Glo ATP luminescence, 48 h; Potency, µM (titrated, usually from 46.1 µM), for inactives: at the top dose activity, negative = less viability, usual class: cytotoxic; AID 686970, 2013; hit rate 1.6% among 360,000;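 further: NT is the 2HG producing partner of a matched IDH1 knockdown line; potency means the concentration at half of the fitted maximal effect; 0% = DMSO-treated cells and -100% = media-only wells without cells; nearly all actives have a fitted effect of over 55% in size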
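750 cells/well, RPMI + 5% FBS; 2 h settle, compound pin-transfer, 48 h at 37 degrees C. CellTiter-Glo 10 min RT, luminescence. Normalized to DMSO and media-only wells.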
DT40 TDP1 CPT – qHTS for Inhibitors of human tyrosyl-DNA phosphodiesterase 1 (TDP1): qHTS in cells in presence of CPT. chicken DT40 Tdp1-/-;hTDP1 cells + 20 nM CPT, ATP luminescence, 48 h. Potency, µM (highest dose often 46.2 µM), for the others: top-dose activity change, negative = growth inhibition, usual class: inhibitors. hit rate 12% among 420,000. AID 686979, 2013; further: potency means the concentration at half of the fitted maximal effect; nearly all actives have a fitted effect of over 55% in size
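Chicken DT40 Tdp1-/- cells complemented with human TDP1, 400 cells/well, exposed to compounds plus 20 nM camptothecin for at least 48 h at 37 C; viability read as ATP content by CellTiter-Glo luminescence.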
* = called active by the depositor; ? = inconclusive; nt = no result given. Unless noted, the call rests on the fitted dose curve; in most records, active means well fitted curve in the direction sought with a large enough effect; inconclusive means small, poorly fitted or top-dose-only effect, or another doubt; inactive means no such curve, though single readings can be large; an effect the other way counts as inactive or inconclusive. Unless noted, on the % scale 0 is the no-effect control and ±100 the full control effect.

SMILES	HT1080 IDH1KD tx	ALOX12 inh	TDP1 cell noCPT	IL-1B inflam inh	HT1080-NT tox	DT40 TDP1 CPT
COc1ccc(CNC(=O)c2oc3c(c2C)-c2nn(Cc4ccccc4Cl)cc2CC3)cc1	nt	?	23.1µM*	nt	nt	?
CC(=O)N(Cc1cccnc1)c1nc2cc(C)cc(C)c2s1	nt	-25.7%	?	nt	nt	?
COc1ccc(Cn2c(C)nc3c(c2=O)c2nc4ccccc4nc2n3Cc2ccco2)cc1	?	?	8.2µM*	0.0	?	14.6µM*
CCOC(=O)C1Cn2c(nc3c(c2=O)C(C)(C)Cc2ccccc2-3)S1 (stereo not drawn)	-12.7%	?	15.8µM*	-3.4	-10.5%	-13.3%
Cn1c(Cn2c(=O)sc3ccccc32)nnc1SCC(=O)NC1CCCCC1	1.6%	nt	-9.8%	-11.4	19.1%	8.9%
Cc1ccccc1Nc1cc(C(=O)NCc2cccs2)c2ccccc2n1	nt	?	?	nt	nt	20.6µM*
CCOC(=O)[C@H]1[C@H]2COc3ccc(Cl)cc3[C@@H]2N2C(=O)c3cc(Cl)ccc3NC(=O)[C@@]12C	-27.5%	-58.4%	?	-18.2	-21.1%	13µM*
COc1ccccc1CN(Cc1cc2cc(C)cc(C)c2[nH]c1=O)Cc1nnnn1CC1CCCO1 (stereo not drawn)	?	-20.3%	23.1µM*	0.0	?	?
CCN1/C(=C\C=C2\C(=O)N(c3ccccc3)C(=S)N2C)Sc2ccccc21	18.7%	?	10.3µM*	-2.5	-3.4%	?
COc1ccc(C(C)NC(=O)NCc2ccn[nH]2)cc1OC (stereo not drawn)	nt	16.6%	nt	nt	nt	nt
Cc1[nH]c2ccccc2c1/C=N/NC(=O)c1cc(-c2ccncc2)nc2ccccc12	4.61µM*	8.4%	5.17µM*	0.0	?	5.8µM*
COCCC1(NC(=O)C2CC2)CCN(S(C)(=O)=O)CC1	nt	15.4%	nt	nt	nt	nt
Cc1cc(C(C)(C)C)cc(C)c1S(=O)(=O)N1CCN(Cn2nc(C)c3ccccc3c2=O)CC1	nt	2.7%	nt	nt	nt	nt
Cc1ccc(Cc2c(-c3ccc(Cl)cc3)nc3cc(C)ccn23)cc1	7.8%	?	18.4µM*	-6.3	4.9%	?
COc1cccc(-c2c(-c3cc(OC)cc(OC)c3)n(C)c3ccc(-c4cnc(N5CCOCC5)nc4)cc23)c1	7.4%	12.8%	23.1µM*	17.9	?	13µM*
CCC1CC2(C)NC(=O)c3c(sc4c3CC(C)(C)OC4)N2C1=O (stereo not drawn)	-0.2%	?	20.6µM*	-5.6	-5.4%	?
CSc1ccc(Cn2c(C)c(C(=O)NCc3cccc(Cl)c3)sc2=O)cc1	?	3.7%	?	?	-17.0%	?
COC(=O)c1c(-c2ccccc2)csc1NC(=O)c1c(-c2ccccc2)noc1C	?	?	?	-23.1	-4.2%	-17.4%
COc1ccc2nc(/N=C(\N)NC(=O)C(C)(C)C)nc(C)c2c1	-1.2%	-7.6%	?	?	4.1%	-17.6%
COC(=O)CNC(c1ccccc1)c1cc(Br)ccc1NC(=O)CNC(=O)OCc1ccccc1 (stereo not drawn)	20.6µM*	nt	?	?	?	-10.3%
CNC(=S)NNC(=O)CSCc1ccccc1	nt	-10.7%	nt	nt	nt	nt
CCc1nnc(NC(=O)c2nc(Cl)ccc2Cl)s1	27.6%	461.5%	2.7%	-1.0	29.2%	-3.6%
COC(=O)C1=C(C(=O)OC)[C@]2([C@@H]3CCCCN[C@@H](Cc4ccccc4)C(=O)N3Cc3ccccc3)C=C[C@H]1O2	4.4%	-22.7%	13µM*	-0.2	10.1%	14.6µM*

Screening data: PubChem, National Center for Advancing Translational Sciences (NCATS)
